AHR act: activates the human aryl hydrocarbon receptor | P35869 | AHR-responsive luciferase reporter cells, luminescence | activation, % at 5 µM | actives 2.5% (n = 320,000) | AID 2796; in the data active means activation above about 47%
proKLK7 act: activators of human kallikrein-7 zymogen; P49862; activation, % at 7 µM; purified proKLK7, EDANS-DABCYL substrate fluorescence; 100% is mature enzyme control, 0% vehicle; actives 0.9% (n = 370,000);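 active means activation above the mean of all tested compounds plus 3 SD, computed per campaign excluding outliers beyond control limits, cut at about 13% in these data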
ADAM17 inh: inhibits human ADAM17; P78536; recombinant ADAM17, EDANS/DABCYL FRET peptide cleavage; inhibition, % at 6.95 µM; actives 0.83% (n = 370,000);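 active means inhibition above the mean of compounds lying between control limits plus 3 SD, set per campaign, cut at about 8.5% in these data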
ADAM10 inh: inhibits human ADAM10. inhibition, % at 7 µM. AID 720582. recombinant ADAM10, EDANS/DABCYL FRET peptide cleavage, 3 h. O14672. actives 0.62% (n = 370,000);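 active means inhibition above a per-campaign cutoff equal to the mean of compounds falling between control-based bounds plus 3 SD, cut at about 20% in these data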
Target sequence (O14672 214-748 limits assumed): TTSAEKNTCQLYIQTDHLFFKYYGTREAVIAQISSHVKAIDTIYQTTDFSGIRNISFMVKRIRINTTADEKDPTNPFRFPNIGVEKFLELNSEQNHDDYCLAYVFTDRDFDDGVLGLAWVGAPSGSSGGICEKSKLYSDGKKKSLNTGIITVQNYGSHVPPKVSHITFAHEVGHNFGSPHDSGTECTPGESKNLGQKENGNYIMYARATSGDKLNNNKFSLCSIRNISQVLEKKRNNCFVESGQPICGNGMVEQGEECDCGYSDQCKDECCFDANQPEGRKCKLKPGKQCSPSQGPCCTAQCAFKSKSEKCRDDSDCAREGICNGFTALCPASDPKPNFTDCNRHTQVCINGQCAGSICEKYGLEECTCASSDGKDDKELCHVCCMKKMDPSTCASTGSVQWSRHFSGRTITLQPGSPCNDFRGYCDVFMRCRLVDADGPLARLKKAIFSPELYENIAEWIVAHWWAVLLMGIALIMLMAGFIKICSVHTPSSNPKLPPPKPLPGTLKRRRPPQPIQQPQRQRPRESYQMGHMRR
rCAG RNA binder: binds r(CAG) RNA repeats; r(CAG) RNA repeat, TO-PRO-1 dye displacement fluorescence; inhibition, % at 3 µM; actives 1.3% (n = 370,000); AID 651821;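 active means inhibition above the plate cutoff, the mean of all test compounds on that plate plus 3 SD, cut at about 35% in these data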;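 further: higher means more dye released from RNA so lower well fluorescence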
NR3A LBD binder: modulators (binders) of human NR3A ligand-binding domain; actives 2.5% (n = 340,000); NR3A LBD differential scanning fluorimetry, Tm shift; 0% = protein alone, 100% = glycine-bound protein; Tm shift relative to glycine control, % at 25 µM; AID 1259313;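 active means melting temperature shift of at least 10% of the positive control shift, at one fixed dose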
Each line names hits and unclear results; the compound was inactive in the other large screens. This is a sample that favours compounds with a hit; in the whole collection about 7% have one here.

CN1CCN(c2ccccc2NC(=O)c2ccc(-c3cccc(Cl)c3)o2)CC1	AHR act 61
CC1CCCN(c2nc(-c3cccnc3)nc3scc(-c4ccccc4)c23)C1 (stereo not drawn)	NR3A LBD binder 12
CC(C)=CCc1c([C@@H]2CCc3ccc(O)cc3O2)cc2c(c1O)OC(C)(C)C=C2	none (no result: proKLK7 act, ADAM17 inh, ADAM10 inh, rCAG RNA binder)
C=CCn1c(N)cc(=O)nc1SC(C)C(=O)Nc1ccc(C(=O)OCC)cc1 (stereo not drawn)	NR3A LBD binder 15
COC1=C[C@H](C(=O)NCc2ccc(Br)cc2)C(C)C(c2ccccc2)CC1=O (stereo partly drawn)	none (no result: AHR act, NR3A LBD binder)
O=C(NCCSc1c[nH]c2ccccc12)c1ccc2c(c1)OCO2	AHR act 50
C[C@H](CO)N1C[C@H](C)[C@@H](CN(C)S(=O)(=O)c2ccc(F)cc2)Oc2ccc(NS(=O)(=O)c3ccc(F)cc3)cc2C1=O	none
CCOC(=O)N1C(=O)C[C@](Sc2ccc(OC)cc2)(C(=O)N2CCN(C(C)=O)CC2)[C@H]1c1ccc(OC)cc1	none (no result: AHR act, NR3A LBD binder)
O=CN/N=C/c1c(O)ccc2ccccc12	none
COc1ccc(NC(=O)c2ccc3c(c2)NC(=O)CS3)cc1S(=O)(=O)Nc1ccc(Br)cc1	none
O=C(CSc1nnc(-c2ccc3c(c2)OCO3)o1)Nc1ncc(Cl)cc1Cl	AHR act 133
CC(=O)Nc1ccc(Nc2ncnc3c2cnn3-c2cccc(C)c2)cc1	NR3A LBD binder 22
OCCC(N1CCOCC1)C(O)(c1ccccc1)c1ccccc1 (stereo not drawn)	none (no result: AHR act, NR3A LBD binder)
CCOC(=O)CC[C@H](NC(=O)Cn1cnc(C(=O)Nc2ccc(C)c(C)c2)n1)C(=O)OCC	none (no result: AHR act)
O=C(NN=Cc1ccc2c(c1)OCO2)C1CC1	none (no result: AHR act)
O=[N+]([O-])c1ccccc1-c1cc(-c2cc(Cl)ccc2O)n[nH]1	NR3A LBD binder 18
Nc1ccccc1N=Cc1ccc(-c2cccc(Cl)c2)o1	AHR act 77.9, NR3A LBD binder 21.6
Cn1cnnc1SC1c2cccc3cccc(c23)C1NS(=O)(=O)c1ccccc1 (stereo not drawn)	none
Cc1cc(C(F)(F)F)c(C#N)c(SCC(=O)Nc2nc3ccccc3s2)n1	AHR act 57, NR3A LBD binder 12
Cn1c(C(=O)NCCc2c[nH]c3ccccc23)cc2sccc21	NR3A LBD binder 16
CC(C)CC(=O)Nc1cccc(-c2nc3ccccc3[nH]2)c1	AHR act 58
O=C(O)C(=O)/C(=C\c1ccccc1)c1ccc2ccccc2n1	AHR act 48
C=CCN1C(=O)[C@H](CC(=O)NCC23CC4CC(CC(C4)C2)C3)[C@@]2(C(=O)OCC)CCCC=C12	none (no result: AHR act, NR3A LBD binder)
COCC(C)n1c(C)cc(C(=O)COC(=O)CN=C2NS(=O)(=O)c3ccccc32)c1C (stereo not drawn)	NR3A LBD binder 10
C=CCN1C(C(=O)OC)CN(Cc2cn(Cc3ccc(F)cc3)nn2)CCS1(=O)=O (stereo not drawn)	none (no result: AHR act, NR3A LBD binder)
Cc1sc(NC(=O)C2=COCCO2)nc1-c1ccc(F)cc1	AHR act 52
Cc1ccc(-n2c(SCC(=O)NN=Cc3ccc(-c4ccccc4)cc3)nnc2-c2ccccc2)cc1	none (no result: AHR act, NR3A LBD binder)
Cc1[nH]n(-c2ccc([N+](=O)[O-])cc2)c(=O)c1C=NCCc1c[nH]c2ccccc12	NR3A LBD binder 27
CCOC(=O)[C@@]12CCCC3=C1N(CCC3)C(=O)[C@H]2CC(=O)N1CCCC1	none (no result: AHR act, NR3A LBD binder)
O=C(CN1CCN(c2ccccn2)CC1)Nc1ccc([N+](=O)[O-])cc1C(=O)Nc1ccccc1F	AHR act 48
Cc1ccc(Oc2nc(-c3ccccc3)ncc2S(C)(=O)=O)cc1	none
O=C(NC1CCCCN(Cc2cccc(C(F)(F)F)c2)C1=O)c1cccc(C(F)(F)F)c1 (stereo not drawn)	none (no result: AHR act, NR3A LBD binder)
CC(=O)NC(CC(C)C)C(=O)NC(Cc1ccccc1)C(=O)CCl (stereo not drawn)	NR3A LBD binder 17 (no result: AHR act)
COc1ccccc1-n1nc(C)cc1N	none
COc1cc(NC(=O)c2ccccc2)c(C)cc1NC(=O)CSc1nnc(-c2cnccn2)n1-c1ccc(C)cc1	none (no result: AHR act, NR3A LBD binder)
CCN(CC)S(=O)(=O)c1ccc2oc(C(=O)O)c(C)c2c1	NR3A LBD binder 13
O=C(N/N=C/c1cc([N+](=O)[O-])ccc1O)c1c[nH]c2ccccc12	NR3A LBD binder 27
O=C(CCCN1C(=O)S/C(=C/C=C/c2ccccc2)C1=O)Nc1ccc(C(=O)O)cc1	none
CC(C)C[C@H]1CN(CCCC[C@H]2CNC(=O)C(=O)N2CCc2ccccc2)C(=O)C(=O)N1CC1CCCCC1	none (no result: AHR act, NR3A LBD binder)
CCN(CC(=O)Nc1ccccc1C(F)(F)F)C(=O)CN1C(=O)NC2(CCCCC2)C1=O	none
Cc1ccc(NC(=O)c2ccc(NCc3ccco3)c([N+](=O)[O-])c2)cc1Cl	NR3A LBD binder 15
CCN=C1NC(c2ccc(C(F)(F)F)cc2)C(C(=O)OC)=C(C)N1Cc1ccccc1C(F)(F)F (stereo not drawn)	none (no result: AHR act, NR3A LBD binder)
COc1cc2c(cc1NC(=O)Nc1cccc(C)c1)oc1ccccc12	NR3A LBD binder 39
CN(C)c1ccc(C(=O)NCCc2ccccc2-c2ccccc2CCC(=O)NCc2ccccc2)cc1	none (no result: AHR act, NR3A LBD binder)
NS(=O)(=O)c1ccc(NC(=O)c2ccc(CNS(=O)(=O)c3cc(C(F)(F)F)ccc3Cl)cc2)cc1	NR3A LBD binder 30
O=C(O)/C=C\C(=O)Nc1ccccc1C#Cc1ccc(Br)cc1	AHR act 69
CC(=O)NC(C)(c1ccccc1)c1nc(-c2cc(F)cc(F)c2)cs1 (stereo not drawn)	none (no result: AHR act, NR3A LBD binder)
Cc1cccc(Nc2nc(N)nc(CSc3nccn3C)n2)c1	AHR act 75
O=C(Nc1nccs1)c1cncc(Br)c1	AHR act 56.4
S=C(Nc1cccc(Cl)c1)OCCN1CCCC12CCC(c1ccccc1)CC2 (stereo not drawn)	none (no result: AHR act, proKLK7 act, rCAG RNA binder, NR3A LBD binder)
O=C(N/N=C/c1ccco1)c1cccc(N2Cc3ccccc3C2)c1	rCAG RNA binder 37
COc1ccc(S(=O)(=O)N(C)C[C@@H]2Oc3c(NC(=O)Nc4ccccc4)cccc3C(=O)N([C@@H](C)CO)C[C@H]2C)cc1	none (no result: AHR act, proKLK7 act, rCAG RNA binder, NR3A LBD binder)
CCCCOCCCNC(=O)Cc1cccs1	NR3A LBD binder 11
COc1ccc(-c2cc3ccc(F)cc3cn2)cc1	AHR act 47
CN(CC(=O)Nc1c(Cl)cccc1Cl)C(=O)CNC(=O)c1sc2ccccc2c1Cl	NR3A LBD binder 18.8 (no result: AHR act)
C=CC[C@@H](Cc1ccc(F)cc1)C(=O)OC[C@@H]1CCCN1C(=O)[C@H](CC=C)CC(=O)N[C@H](CO)Cc1ccccc1	ADAM17 inh 15
COc1cccc(C(=O)COc2ccc3ccc(=O)oc3c2)c1	NR3A LBD binder 16
Cc1ccc(C(=O)N(C)[C@H]2C[C@H]3c4[nH]c5c(-c6cccc(C)c6)cccc5c4CCN3C[C@H]2[C@H](C)O)cc1	none (no result: AHR act, NR3A LBD binder)
